Measurements as given in PubChem BioAssay (NCATS).
Calls of active or inactive are those of the source. Calls follow the shape of the dose curve; as a rule, active = well fitted curve in the direction sought with a large enough effect; inconclusive = small, poorly fitted or top-dose-only effect, or another doubt; inactive = no such curve, though single readings can be large; an effect the other way counts as inactive or inconclusive.

Target: Alpha-galactosidase A (Homo sapiens) (UniProt P06280)
Sequence (P06280 whole entry, looked up): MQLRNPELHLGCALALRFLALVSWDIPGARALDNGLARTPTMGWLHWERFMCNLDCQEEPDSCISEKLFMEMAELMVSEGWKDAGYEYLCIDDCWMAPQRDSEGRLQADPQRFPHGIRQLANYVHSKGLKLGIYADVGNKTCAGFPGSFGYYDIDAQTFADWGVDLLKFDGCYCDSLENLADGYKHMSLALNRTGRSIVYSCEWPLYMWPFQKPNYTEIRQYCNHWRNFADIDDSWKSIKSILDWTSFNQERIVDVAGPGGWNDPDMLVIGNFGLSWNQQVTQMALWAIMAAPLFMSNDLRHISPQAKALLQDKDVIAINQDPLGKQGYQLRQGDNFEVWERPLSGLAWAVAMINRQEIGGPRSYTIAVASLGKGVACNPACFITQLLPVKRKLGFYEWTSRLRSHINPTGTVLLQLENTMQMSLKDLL
Assay: Counterscreen for Glucocerebrosidase Inhibitors: qHTS Assay for Human alpha-Galactosidase at pH 4.5 (AID 992); also: 0% is about no effect
Conditions: purified enzyme, fluorogenic substrate; series mostly up to 76.9 µM; activity change, negative = inhibition: at the top concentration
Summary of the method: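 Human enzyme (2 nM) with 80 uM 4-methylumbelliferyl alpha-D-galactopyranoside in 50 mM citric acid, 0.005% Tween-20, pH 4.5, 20 min at room temperature. Compounds 0.7 nM–77 uM; fluorescence Ex 365/Em 440 after pH 10 stop; AC50 from Hill fits.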
For `N[C@@H]1CONC1=O`, the outcome was “inactive”.
For `Cc1ccc(N(CC2=NCCN2)c2cccc(O)c2)cc1`, the “activity change, negative = inhibition” value was -1.4% (inactive).
With `NCCc1ccc(O)c(O)c1` the “activity change, negative = inhibition” value was -2.03% (inactive).
With `Clc1cccc(Cl)c1NC1=NCCN1` the “activity change, negative = inhibition” value was -1.38% (inactive).
In the case of `NS(=O)(=O)c1cc2c(cc1Cl)NC=NS2(=O)=O`, the “activity change, negative = inhibition” value was -2.4% (inactive).
In the case of `CCCCNc1cc(C(=O)O)cc(S(N)(=O)=O)c1Oc1ccccc1`, the “activity change, negative = inhibition” value was 0.837% (inactive).
With `CC(=O)Oc1ccccc1C(=O)O` the “activity change, negative = inhibition” value was -0.162% (inactive).
With `Nc1ccc(S(=O)(=O)Nc2ccnn2-c2ccccc2)cc1` the “activity change, negative = inhibition” value was 6.78% (inactive).
In the case of `Cc1[nH]c(=O)c(C#N)cc1-c1ccncc1`, the “activity change, negative = inhibition” value was -0.944% (inactive).
In the case of `NC[C@H](O)c1ccc(O)c(O)c1`, the outcome was “inactive”.
For `Cc1oncc1C(=O)Nc1ccc(C(F)(F)F)cc1`, the “activity change, negative = inhibition” value was -1.42% (inactive).
With `Cn1cnc([N+](=O)[O-])c1Sc1ncnc2nc[nH]c12` the “activity change, negative = inhibition” value was -2.34% (inactive).
In the case of `NNCCc1ccccc1`, the “activity change, negative = inhibition” value was -3.29% (inactive).
For `Nc1nc2ccc(OC(F)(F)F)cc2s1`, the “activity change, negative = inhibition” value was 3.82% (inactive).
For `Cc1cnc(NC(=O)C2=C(O)c3ccccc3S(=O)(=O)N2C)s1`, the “activity change, negative = inhibition” value was -4.33% (inactive).
For `N=c1nc(N2CCCCC2)cc(N)n1O`, the “activity change, negative = inhibition” value was 2.23% (inactive).

Test system: not listed separately
Assay: Cell Viability - LYMP1-002 - Assay at 24 hr (AID 993); also: % is scaled to controls: 0 for no effect and ±100 for the full control effect
Conditions: LYMP1-002 lymphoblastoid cells viability; series mostly up to 92.2 µM; activity change, negative = cytotoxicity: at the top concentration
Source text: NIH Chemical Genomics Center [NCGC]
NIH Molecular Libraries Screening Centers Network [MLSCN]
National Institutes of Environmental Health Sciences [NIEHS]
National Toxicology Program [NTP]
We have developed a 1536-well cell-based assay for quantitative high throughput screening (qHTS) against a number of cell lines to determine in vitro cytotoxicity of small molecules. This particular assay uses a human lymphoblastoid cell line (LYMP1-002) purchased from Coriell Institute for Medical Research.
NCGC Assay Protocol Summary:
The CellTiter-Glo luminescent cell viability assay (Promega) is a homogeneous method to measure the number of viable cells in culture. The end point readout of this assay is based on quantitation of intracellular ATP, an indicator of metabolic activity, using the luciferase reaction. Luciferase catalyzes the oxidation of beetle Luciferin to oxyluciferin and light in the presence of ATP. The luminescent signal is proportional to amount of ATP present.
Using the CellTiter-Glo luminescent cell viability assay, the amount of cellular ATP was measured in the lymphoblastoid cell line with complete culture medium following compound treatment for 24 hours. The assay was performed in opaque white Kalypsys 1536-well plates. In the screen, tetraoctylammonium bromide was used as positive control. Library compounds were measured for their ability to cause acute toxicity in the cell line, as reflected by a decrease in intracellular ATP levels, in a concentration-dependent manner. […] AC50 values were determined from concentration-response data modeled with the standard Hill equation.
qHTS protocol for CellTiter Glo lymphoblastoid cellular assay
[Step] [Parameter] [Value] [Description]
1. Reagent; 5 uL; 2500 lymphoblastoid cells/well
2. Time; 5 hr; 37 C incubation
4. Controls; 23 nL; Tetraoctylammonium bromide 6.4pM to 92 uM
5. Time; 24 hr; 37 C incubation
6. Reagent; 5 uL; CellTiter Glo reagent
7. Time; 30 min; Room Temperature
8. Detection; Luminescence; Viewlux plate reader
Keywords: cell viability, cytotoxicity, lymphoblastoid cell line, luminescence, NTPHTS, NTPHTS_NCGC, NIEHS, DSSTox, MLSMR, MLSCN, NIH Roadmap, qHTS, NCGC
For `NS(=O)(=O)c1cc2c(cc1Cl)NC=NS2(=O)=O`, the “activity change, negative = cytotoxicity” value was -5.65% (inactive).
In the case of `CC(=O)Oc1ccccc1C(=O)O`, the outcome was “inactive”.
With `Cn1cnc([N+](=O)[O-])c1Sc1ncnc2nc[nH]c12` the “activity change, negative = cytotoxicity” value was -18.7% (inactive).

Target: alpha-glucosidase (Oryza sativa, rice) (UniProt Q653V4)
Assay: Counterscreen for Glucocerebrosidase Inhibitors: qHTS Assay for Rice alpha-Glucosidase at pH 5.0 (AID 997);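 also: 0% = full activity with enzyme and -100% = basal without enzyme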
Conditions: rice alpha-glucosidase enzyme activity; series mostly up to 76.9 µM; activity change, negative = inhibition: at the top concentration
Summary of the method: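 Rice alpha-glucosidase (4 nM final) with 400 uM 4-methylumbelliferyl-alpha-D-glucopyranoside in citrate buffer pH 5.0, 20 min at room temperature, stopped at pH 10; fluorescence 365/440 nm, compounds 0.7 nM–77 uM, AC50 from Hill fits.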
With `N[C@@H]1CONC1=O` the outcome was “inactive”.
In the case of `Cc1ccc(N(CC2=NCCN2)c2cccc(O)c2)cc1`, the “activity change, negative = inhibition” value was -2.51% (inactive).
For `NCCc1ccc(O)c(O)c1`, the “activity change, negative = inhibition” value was -2.75% (inactive).
In the case of `Clc1cccc(Cl)c1NC1=NCCN1`, the “activity change, negative = inhibition” value was -4.01% (inactive).
For `NS(=O)(=O)c1cc2c(cc1Cl)NC=NS2(=O)=O`, the “activity change, negative = inhibition” value was -5.15% (inactive).
In the case of `CCCCNc1cc(C(=O)O)cc(S(N)(=O)=O)c1Oc1ccccc1`, the “activity change, negative = inhibition” value was -0.613% (inactive).
For `CC(=O)Oc1ccccc1C(=O)O`, the “activity change, negative = inhibition” value was -2.74% (inactive).
In the case of `Nc1ccc(S(=O)(=O)Nc2ccnn2-c2ccccc2)cc1`, the “activity change, negative = inhibition” value was -4.07% (inactive).
With `Cc1[nH]c(=O)c(C#N)cc1-c1ccncc1` the “activity change, negative = inhibition” value was -1.05% (inactive).
For `NC[C@H](O)c1ccc(O)c(O)c1`, the outcome was “inactive”.
In the case of `Cc1oncc1C(=O)Nc1ccc(C(F)(F)F)cc1`, the “activity change, negative = inhibition” value was -3.37% (inactive).
In the case of `Cn1cnc([N+](=O)[O-])c1Sc1ncnc2nc[nH]c12`, the “activity change, negative = inhibition” value was -4.58% (inactive).
For `NNCCc1ccccc1`, the “activity change, negative = inhibition” value was -7.36% (inactive).
In the case of `Nc1nc2ccc(OC(F)(F)F)cc2s1`, the “activity change, negative = inhibition” value was 0.106% (inactive).
With `Cc1cnc(NC(=O)C2=C(O)c3ccccc3S(=O)(=O)N2C)s1` the “activity change, negative = inhibition” value was -7.03% (inactive).
In the case of `N=c1nc(N2CCCCC2)cc(N)n1O`, the “activity change, negative = inhibition” value was -3.19% (inactive).
